# Measurements taken from PubChem BioAssay (NCATS).
# Inconclusive results are not listed. A call without a number means that no potency is given here. Activity calls are given as the source filed them. Calls follow the shape of the dose curve; as a rule, active = well fitted cell-killing curve with a large enough effect; inconclusive = small, poorly fitted or top-dose-only effect, or effect the other way; inactive = flat fitted curve, though single readings scatter. Peptide text beside a SMILES is read from it.
# Experiment: MultiTox-Fluor Cytotoxicity Assay - LYMP1-002 - Live Cells (AID 955)
# Conditions: LYMP1-002 lymphoblastoid live-cell protease fluorescence viability; series mostly up to 46.1 µM
# Description: NIH Chemical Genomics Center [NCGC]
# NIH Molecular Libraries Screening Centers Network [MLSCN]
# National Institutes of Environmental Health Sciences [NIEHS]
# National Toxicology Program [NTP]
# We have developed a 1536-well cell-based assay for quantitative high throughput screening (qHTS) against a number of cell lines to determine in vitro cytotoxicity of small molecules. This particular assay uses a human lymphoblastoid cell line (LYMP1-002) purchased from Coriell Institute.
# NCGC Assay Protocol Summary:
# The MultiTox-Fluor Cytotoxicity Assay (Promega) is a homogeneous method to simultaneously measure the relative number of live and dead cells in culture by detecting changes in cell membrane integrity. There are two fluorogenic peptide substrates in the assay reagent. Viable cells are determined when the cell-permeant substrate (GF-AFC) enters the cell and is cleaved by protease from live cells resulting in liberated fluorophore. This live-cell protease activity restricted to viable cells is proportional to cell number. The dead cells are determined by using fluorogenic cell-impermeant peptide substrate (bis-AAF-R110) which cleaved by dead cell proteases leaking from damaged cell membrane.
# Using the MultiTox-Fluor Cytotoxicity Assay, the relative number of live cells was measured in the lymphoblastoid cell line with complete culture medium following compound treatment for 16 hours. The assay was performed in opaque black Kalypsys 1536-well plates. In the screen, tetraoctylammonium bromide was used as positive control. Library compounds were measured for their ability to cause acute toxicity in the cell line, as reflected by a decrease in live cell protease activity, in a concentration-dependent manner. […] AC50 values were determined from concentration-response data modeled with the standard Hill equation.
# qHTS protocol for MultiTox-Fluor Cytotoxicity assay
# [Step] [Parameter] [Value] [Description]
# 1. Reagent; 5 uL; 2500 lymphoblastoid cells/well
# 2. Time; 5 hr; 37 C incubation
# 4. Controls; 23 nL; Tetraoctylammonium bromide 6.4pM to 92 uM
# 5. Time; 16 hr; 37 C incubation
# 6. Reagent; 5 uL; MuliTox-Fluor Assay reagent
# 7. Time; 60 min; Room Temperature
# 8. Detection; live-cell fluorescence (Ex/Em=405/510); EnVision plate reader
# Keywords: cell viability, cytotoxicity, lymphoblastoid cell line, fluorescence, NTPHTS, NTPHTS_NCGC, NIEHS, EPA, DSSTox, MLSMR, MLSCN, NIH Roadmap, qHTS, NCGC
# Potency is read from the fitted curve at half-maximal effect.
row,Structure (SMILES),Potency
1,CC(=O)Nc1ccc(O)cc1,inactive
2,Nc1ccc(S(N)(=O)=O)cc1,inactive
3,CN(C)c1ccc2nc3ccc(=[N+](C)C)cc-3sc2c1,12.6 µM (active)
4,Cc1ccc(C)c(OCCCC(C)(C)C(=O)O)c1,inactive
5,CS(=O)(=O)OCCCCOS(C)(=O)=O,inactive
6,CCCCC(CC)COC(=O)C(C#N)=C(c1ccccc1)c1ccccc1 (stereo not drawn),inactive
7,COC(=O)[C@H](Cc1ccccc1)NC(=O)[C@@H](N)CC(=O)O (H-Asp-Phe-OMe),inactive
8,c1ccc2[nH]c(-c3cscn3)nc2c1,inactive
9,Cc1cc(O)c2c(c1)C(=O)c1cc(O)cc(O)c1C2=O,inactive
10,CCCc1cc(=O)[nH]c(=S)[nH]1,inactive
11,CCc1nc(N)nc(N)c1-c1ccc(Cl)cc1,inactive
12,NS(=O)(=O)c1cc(C(=O)O)c(NCc2ccco2)cc1Cl,inactive
13,COc1c2occc2cc2ccc(=O)oc12,inactive
